Measurements as given in PubChem BioAssay (NCATS).
Inconclusive results are not listed. Unless noted, calls follow the shape of the dose curve; as a rule, active = well fitted curve in either direction with a large enough effect (not every such curve was filed as active); inconclusive = small, poorly fitted or top-dose-only effect, or another doubt; inactive = flat fitted curve, though single readings scatter.

Tests used:
[1] = AP1 Signaling Pathway (AID 357); conditions: ME-180 AP-1-bla reporter, EGF-induced, beta-lactamase ratio, 5 h; at 17.2 µM (top of the series) unless noted;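 also: ME-180 reporter cells stimulated with EGF at its EC50 level; % is scaled to controls: 0 for no effect and ±100 for the full control effect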
Procedure, shortened: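 AP-1-bla ME-180 cells, Opti-MEM + 0.5% dialyzed FBS, plated overnight 37 °C. Cpd titration + EC50 EGF, 5 h 37 °C. CCF4 2.5 h RT; ex 405, em 460/530 ratio → %activity, AC50.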

[2] = NFAT Signaling Pathway (AID 444); conditions: Jurkat NFAT-bla M1, carbachol, beta-lactamase ratio, 5 h; at 17.2 µM (top of the series) unless noted;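 also: carbachol stimulus at about its EC50 of 1 µM final; % is scaled to controls: 0 for no effect and ±100 for the full control effect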
Procedure, shortened: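 Read-out: CCF4 FRET ratio (460 nm/530 nm) after 1 h RT dye loading, used for %activity and AC50 from titration series. Cells: Jurkat NFAT-β-lactamase/M1 line, treated with compound plus 1 uM carbachol for 5 h, 37 °C.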

[3] = Stat Signaling Pathway (AID 446); conditions: ME-180 SIE beta-lactamase reporter, IL-6 stimulated, 5 h; at 17.2 µM (top of the series) unless noted;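 also: ME-180 cervical cancer cells given 40 pM IL-6 alongside compound; SIE-controlled beta-lactamase reporter measured as 460/530 nm FRET emission ratio; % is scaled to controls: 0 for no effect and ±100 for the full control effect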
Procedure, shortened: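 ME-180 SIE-bla cells; overnight plating; cpd + IL-6 40 pM, 5 h, 37 C; LiveBLAzer 2.5 h RT; 460/530 nm emission ratio. Normalized to 300 pM IL-6 and 125 nM JAK inhibitor controls.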

[4] = target: Glucocorticoid receptor (Homo sapiens) (UniProt P04150); assay: GR-GFP Redistribution (AID 450;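 active = compounds whose dose series gives a full or clear partial fitted curve of increased nuclear translocation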; also: potency is read from the fitted curve at half-maximal effect)
Sequence of Glucocorticoid receptor (Homo sapiens) (P04150 whole entry, looked up): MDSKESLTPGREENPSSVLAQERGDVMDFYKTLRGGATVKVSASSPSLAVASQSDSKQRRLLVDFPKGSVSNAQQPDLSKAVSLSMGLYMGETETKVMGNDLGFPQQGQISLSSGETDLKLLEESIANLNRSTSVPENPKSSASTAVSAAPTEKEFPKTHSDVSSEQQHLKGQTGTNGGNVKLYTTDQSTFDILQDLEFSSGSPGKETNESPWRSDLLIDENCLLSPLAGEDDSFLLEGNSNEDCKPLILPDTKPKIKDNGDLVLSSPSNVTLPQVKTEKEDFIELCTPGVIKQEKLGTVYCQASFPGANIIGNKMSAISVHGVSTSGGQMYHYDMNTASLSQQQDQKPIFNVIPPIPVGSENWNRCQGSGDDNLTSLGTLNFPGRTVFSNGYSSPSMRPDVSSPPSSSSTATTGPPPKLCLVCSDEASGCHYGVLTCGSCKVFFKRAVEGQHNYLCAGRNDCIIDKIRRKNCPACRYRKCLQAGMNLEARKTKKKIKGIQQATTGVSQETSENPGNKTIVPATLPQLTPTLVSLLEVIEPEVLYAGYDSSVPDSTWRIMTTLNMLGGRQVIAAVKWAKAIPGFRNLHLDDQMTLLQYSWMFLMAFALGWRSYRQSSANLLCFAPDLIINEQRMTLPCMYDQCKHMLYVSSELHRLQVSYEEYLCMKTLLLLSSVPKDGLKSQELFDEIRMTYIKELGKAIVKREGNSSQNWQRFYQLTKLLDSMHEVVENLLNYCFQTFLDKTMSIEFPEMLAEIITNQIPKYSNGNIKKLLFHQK

Cc1c2c([n+]3n1CCC3)CC(C)(C)CC2=O
inactive: activity change, negative = inhibition [1] 8.99% | activity change, negative = inhibition [2] -9.27% | activity, negative = inhibition [3] 11.2% | Potency [4] > 20.6 µM

Cc1ccc2cc(CN(C(=O)c3ccco3)c3ccccc3)c(=O)[nH]c2c1
inactive: activity change, negative = inhibition [1] -24.5% | activity change, negative = inhibition [2] 2.15% | activity, negative = inhibition [3] -2.89% | Potency [4] > 20.6 µM

COCc1n[nH]c(=S)n1-c1cccc2ccccc12
inactive: activity change, negative = inhibition [1] -1.13% | activity change, negative = inhibition [2] 1.36% | activity, negative = inhibition [3] 0.355% | Potency [4] > 20.6 µM

O=c1[nH]nc2n1CCCCC2
inactive: activity change, negative = inhibition [1] 13.2% | activity change, negative = inhibition [2] 9.36% | activity, negative = inhibition [3] 7.42% | Potency [4] > 20.6 µM

COC(=O)COc1ccc(Oc2nc(SC)nc(N(C)C)n2)nn1
inactive: activity change, negative = inhibition [1] 4.25% | activity change, negative = inhibition [2] 4.35% | activity, negative = inhibition [3] -4.81% | Potency [4] > 20.6 µM

CCc1nc(NCC2CCCO2)c(C#N)c2c1COC(C)(C)C2 (stereo not given)
inactive: activity change, negative = inhibition [1] -25.1% | activity change, negative = inhibition [2] -16.2% | activity, negative = inhibition [3] -2.2% | Potency [4] > 20.6 µM

N#Cc1nc(-c2cccs2)oc1NCCc1ccccc1
inactive: activity change, negative = inhibition [1] -17.4% | activity change, negative = inhibition [2] -0.887% | activity, negative = inhibition [3] -12.8% | Potency [4] > 20.6 µM

CCCc1[nH]n(-c2nc3ccccc3s2)c(=O)c1C=NCCN1CCOCC1
inactive: activity change, negative = inhibition [1] -6.38% | activity change, negative = inhibition [2] -13.8% | activity, negative = inhibition [3] -4.13% | Potency [4] > 20.6 µM

c1ccc2c(c1)[nH]c1c(N3CCN(C4CCCCC4)CC3)ncnc12
inactive: activity change, negative = inhibition [1] 2.02% | activity change, negative = inhibition [2] -22.7% | activity, negative = inhibition [3] 0.857% | Potency [4] > 20.6 µM

N#CCCn1cnc2c(=S)nc[nH]c21
inactive: activity change, negative = inhibition [1] 16.8% | activity change, negative = inhibition [2] 11.2% | activity, negative = inhibition [3] 11.6% | Potency [4] > 20.6 µM

O=C1CCc2nc3ccccc3c(=O)n2N1
inactive: activity change, negative = inhibition [1] -6.16% | activity change, negative = inhibition [2] 22.2% | activity, negative = inhibition [3] -4.8% | Potency [4] > 20.6 µM

CC(=N\O)/C(CN(C)C)=N/O
inactive: activity change, negative = inhibition [1] -9.85% | activity change, negative = inhibition [2] 13% | activity, negative = inhibition [3] 12% | Potency [4] > 20.6 µM

O=C(Nc1ccc2c(c1)OCO2)c1cc2n(n1)C(C(F)(F)F)CC(c1ccccc1)N2 (stereo not given)
inactive: activity change, negative = inhibition [1] 6.53% | activity change, negative = inhibition [2] 6.64% | activity, negative = inhibition [3] -1.67% | Potency [4] > 20.6 µM

COc1ccc2c(c1)[nH]c1c(=O)n(CC3CCCO3)cnc12 (stereo not given)
inactive: activity change, negative = inhibition [1] -4.81% | activity change, negative = inhibition [2] 16.4% | activity, negative = inhibition [3] 2.17% | Potency [4] > 20.6 µM

Cc1cc(N2C(=O)C(=O)/C(=C(/O)c3ccccc3)C2c2cccs2)no1 (stereo not given)
inactive: activity change, negative = inhibition [1] -22.3% | activity change, negative = inhibition [2] 19% | activity, negative = inhibition [3] -21% | Potency [4] > 20.6 µM

COc1ccc(N2CCN(c3nc4c(c(=O)[nH]c(=O)n4C)n3CCCc3ccccc3)CC2)cc1
inactive: activity change, negative = inhibition [1] 22% | activity change, negative = inhibition [2] -12.3% | activity, negative = inhibition [3] -11% | Potency [4] > 20.6 µM

CCOC(=O)c1ccc(NC(=O)Cn2nnc3ccccc32)cc1
inactive: activity change, negative = inhibition [1] -12.4% | activity change, negative = inhibition [2] 12.9% | activity, negative = inhibition [3] -15% | Potency [4] > 20.6 µM

O=C(Nc1cccnc1)c1cccnc1
inactive: activity change, negative = inhibition [1] 11.7% | activity change, negative = inhibition [2] -7.91% | activity, negative = inhibition [3] 4.68% | Potency [4] > 20.6 µM

CC1(C)CC(=O)C(C=NCCN2CCN(C(=O)C34CC5CC(CC(C5)C3)C4)CC2)=C(O)C1
inactive: activity change, negative = inhibition [1] -9.89% | activity change, negative = inhibition [2] 9.88% | activity, negative = inhibition [3] 7.24% | Potency [4] > 20.6 µM

CC/C(C)=C1\SC(N2CCN(C(C)=O)CC2)=NC1=O
inactive: activity change, negative = inhibition [1] 2% | activity change, negative = inhibition [2] 5.99% | activity, negative = inhibition [3] 8.03% | Potency [4] > 20.6 µM

C=COC(=O)CSc1nc(-c2cccs2)ccc1C#N
inactive: activity change, negative = inhibition [1] 4.27% | activity change, negative = inhibition [2] -19.4% | activity, negative = inhibition [3] 12.2% | Potency [4] > 20.6 µM

O=C1CC(C(=O)O)c2ccccc2N1 (stereo not given)
inactive: activity change, negative = inhibition [1] 2.72% | activity change, negative = inhibition [2] -1.33% | activity, negative = inhibition [3] 6.42% | Potency [4] > 20.6 µM

Cc1cc(C)n2c3c(c(C#N)c2n1)CC(C)(C)OC3
inactive: activity change, negative = inhibition [1] 5.4% | activity change, negative = inhibition [2] -2.38% | activity, negative = inhibition [3] -0.114% | Potency [4] > 20.6 µM

O=C(Nc1ccc(Cl)cn1)C1CCCN1S(=O)(=O)c1ccccc1 (stereo not given)
inactive: activity change, negative = inhibition [1] -9.31% | activity change, negative = inhibition [2] -4.11% | activity, negative = inhibition [3] -6.7% | Potency [4] > 20.6 µM

CC(C)c1[nH]c(=O)c(C#N)c2c1CSC(C)(C)C2
inactive: activity change, negative = inhibition [1] -3.98% | activity change, negative = inhibition [2] -5.85% | activity, negative = inhibition [3] 4.25% | Potency [4] > 20.6 µM
